The list is not random: actives were taken first. Their share in the collection is about 9%.
IMPase Li cell – membrane-permeable IMPase blocker, potentiated with lithium; CHO-M1 cells, IP1 TR-FRET (IP-One), carbachol + lithium; Potency, µM (doses to about 59.4 µM), for the others: at the highest dose activity, negative = IMPase inhibition, usual class: inhibitors; 210,000 tested, 0.35% active; active = well fitted curve in the direction sought with a large enough effect; inconclusive = small, poorly fitted or top-dose-only effect, or another doubt; inactive = no such curve, though single readings can be large; an effect the other way counts as inactive or inconclusive;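 also: IP1 builds up when IMPase is blocked and the TR-FRET signal falls; potency is read from the fitted curve at half-maximal effect; plate controls were basal vehicle for no effect and high inhibitor control for full effect; nearly all actives have a fitted effect of over 50% in size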
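CHO cells stably expressing M1 receptor (2000/well) were cultured 16–30 h, then exposed to compounds with a small lithium addition for 30 min at 37C. IP1 was measured by TR-FRET competition; AC50 from Hill fits.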
HPGD inh – HPGD (human) dehydrogenase inhibition. purified HPGD, NADH fluorescence kinetic, PGE2 substrate. Potency, µM, inactives show top-dose activity change, negative = inhibition, usual class: inhibitors. 150,000 tested, 4.3% active. AID 894; also: potency is read from the fitted curve at half-maximal effect; % is scaled to controls: 0 for no effect and ±100 for the full control effect
Target sequence (P15428 whole entry, looked up): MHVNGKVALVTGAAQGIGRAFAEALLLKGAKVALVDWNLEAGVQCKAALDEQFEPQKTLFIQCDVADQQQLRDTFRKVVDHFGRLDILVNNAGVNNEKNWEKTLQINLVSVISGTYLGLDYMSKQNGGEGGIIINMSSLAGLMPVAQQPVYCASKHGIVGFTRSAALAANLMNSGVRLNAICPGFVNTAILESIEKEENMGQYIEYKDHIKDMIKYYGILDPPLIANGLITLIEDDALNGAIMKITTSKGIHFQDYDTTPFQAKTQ
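20 nM HPGD preincubated 15 min at room temperature with compound in 50 mM Tris-HCl pH 8, 0.01% Tween 20. Started with 1 mM NAD+ and 30 uM prostaglandin E2; NADH fluorescence (360/450 nm) read 5 times over 30-s intervals, last minus first.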
Luc counter – counter-screen: inhibitors of Kinase-Glo firefly luciferase; Q27757; Kinase-Glo luciferase, ATP luminescence, 8 min; Potency, µM (titrated, usually from 38.3 µM), inactives show at the top dose activity change, negative = inhibition, actives largely listed as inhibitors; 200,000 tested, 0.28% active; AID 1379; active = well fitted curve in the direction sought with a large enough effect; inconclusive = small, poorly fitted or top-dose-only effect, or another doubt; inactive = no such curve, though single readings can be large; an effect the other way counts as inactive or inconclusive; also: potency is read from the fitted curve at half-maximal effect; % is scaled to controls: 0 for no effect and ±100 for the full control effect; nearly all actives have a fitted effect of over 60% in size
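Kinase-Glo luciferase light output from ATP and luciferin was measured with 10 uM ATP, within the enzyme's linear range. Buffer: 50 mM imidazole pH 7.2, 50 mM KCl, 7 mM MgCl2, 0.01% Tween 20, 0.05% BSA; luminescence read after 8 min at ambient temperature.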
ALDH1A1 inh-1 – ALDH1A1 (human) enzyme inhibition | P00352 | Purified ALDH1A1, NADH fluorescence, propionaldehyde substrate | Potency, µM (doses to about 75.3 µM), for the others: at the top dose activity, negative = inhibition, hits mostly inhibitors | 220,000 tested, 7.3% active;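 also: potency is read from the fitted curve at half-maximal effect; plate controls were no enzyme wells and a reference inhibitor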
Target sequence (P00352 whole entry, looked up): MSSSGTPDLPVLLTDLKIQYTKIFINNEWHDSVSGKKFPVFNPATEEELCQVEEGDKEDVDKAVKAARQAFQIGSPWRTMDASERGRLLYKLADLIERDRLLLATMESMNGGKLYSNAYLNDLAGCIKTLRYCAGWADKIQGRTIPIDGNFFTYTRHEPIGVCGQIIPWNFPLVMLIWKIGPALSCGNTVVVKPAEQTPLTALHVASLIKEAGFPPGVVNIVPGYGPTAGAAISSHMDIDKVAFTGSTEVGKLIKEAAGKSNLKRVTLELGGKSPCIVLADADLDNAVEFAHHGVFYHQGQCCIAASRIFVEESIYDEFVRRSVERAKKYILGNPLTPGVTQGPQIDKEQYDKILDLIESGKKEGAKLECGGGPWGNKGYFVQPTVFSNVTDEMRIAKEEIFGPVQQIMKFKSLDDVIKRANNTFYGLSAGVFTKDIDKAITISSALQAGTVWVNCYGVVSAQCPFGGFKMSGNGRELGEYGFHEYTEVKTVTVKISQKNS
Lamin A splicing – changes lamin A minigene splicing in HeLa cells. Potency, µM (doses to about 46.1 µM), for the others: at the highest dose ratio change, negative = inhibition, usual class: inhibitors. AID 1487. HeLa LMNA splicing GFP/RFP minigene ratio, 48 h. 200,000 tested, 0.01% active; active = well fitted inhibition curve with a large enough effect in the signal ratio, with a control signal flat, not every such curve was filed as active; inconclusive = small, poorly fitted or top-dose-only effect, or effect the other way, or a change in a side signal; the % refers to the signal ratio; also: potency is read from the fitted curve at half-maximal effect; % is scaled to controls: 0 for no effect and ±100 for the full control effect
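S3 HeLa stable clones carrying a lamin A-EGFP splicing minigene plus DsRed2 were seeded at 600 cells/well in Opti-MEM with 2% FBS, pin-dosed and incubated 48 h at 37°C. Acumen cytometry (488 nm) gave the GFP/RFP total-intensity ratio.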
HPGD inh cf – human HPGD enzyme inhibition, confirmation; shares compounds with HPGD inh; recombinant HPGD, NADH fluorescence, PGE2 substrate; AID 2429; 90 tested, 90% active; Potency, µM (highest dose often 57.1 µM), for the others: top-dose activity change, negative = inhibition, usual class: inhibitors; calls by dose curve
ALDH1A1 inh-2 – Inhibits human ALDH1A1, confirmation and counter-screen. shares compounds with ALDH1A1 inh-1. purified ALDH1A1, NADH fluorescence, propionaldehyde/NAD+. Potency, µM (highest dose often 57.1 µM), for the others: at the top dose activity change, negative = inhibition, actives largely listed as inhibitors. 90 tested, 90% active. AID 493210; calls by dose curve
Numbers without * were called inactive; u = inconclusive; x = no result given; ! = a repeat was not active; [ ] = remark or other dose. Unless noted, calls follow the shape of the dose curve; as a rule, active = well fitted inhibition curve with a large enough effect (not every such curve was filed as active); inconclusive = small, poorly fitted or top-dose-only effect, or another doubt; inactive = no such curve, though single readings can be large or run the other way.

SMILES	IMPase Li cell	HPGD inh	Luc counter	ALDH1A1 inh-1	Lamin A splicing	others
C=CCN1CC[C@@]23c4c5ccc(O)c4O[C@H]2/C(=N\N=C2/CC[C@@]4(O)[C@H]6Cc7ccc(O)c8c7[C@@]4(CCN6CC=C)[C@@H]2O8)CC[C@]3(O)[C@@H]1C5	8.6%	6.7%	-0.2%	-3.7%	x
O=C1NC(=O)C(=Cc2coc3ccccc3c2=O)C(=O)N1	-5.8%	x	-3.6%	3.55µM*	x
CC1CCC2(OC1)OC1CC3C4CC[C@@H]5CC(O)CC[C@@]5(C)C4CC(=O)[C@]3(C)C1C2C (stereo partly specified)	30.3%	-12.4%	-4.4%	-1.7%	x
CCOc1ccc(N2C(=O)NC(=O)/C(=C/c3cnc(SC)nc3)C2=O)cc1	-0.1%	x	-1.4%	u	12.4%[46 µM]
Clc1ccccc1-c1cncnc1NCCc1cnc[nH]1	6.5%	x	x	5.7%	u
c1ccc(N2CC3(CCNCC3)C2)nc1	-2.2%	u	-1.9%	u	x
O=C(c1ccccc1)N1CCC2(CC1)OCCO2	x	x	x	2.2%	x
C[C@H](Br)CN(C[C@H](C)Br)c1ccc2c(c1)Cc1ccccc1-2	7.0%	-17.2%	-4.0%[7.66 µM]	-7.8%[13.5 µM]	x
Clc1ccc2c(c1)C(c1ccccc1Cl)=NCc1nnc(N3CCN(CCOc4ccccc4)CC3)n1-2	14.0%	-2.8%	-4.0%	10µM*	u
c1ccc(CC(NCc2ccco2)c2ccccc2)cc1 (stereo unspecified)	14.2%	x	-2.4%	-4.6%	7.4%[9.22 µM]
CN(C)C(=O)Nc1cccc(C(F)(F)F)c1	0.6%	-4.1%	x	2.7%	x
O=C1C=CC(=O)c2c1ccc1c2ccc2ccccc21	16.2%	11.2µM*	-0.8%[17.1 µM]	0.316µM*	u	ALDH1A1 inh-2=0.316µM*
CCc1ccccc1N1C(=O)/C(=C/c2ccc(N3CCN(C)CC3)o2)C(=O)NC1=S	11.0%	-5.8%	-9.3%	u	u
CC(=NCCN1CCOCC1)c1c(O)n(C2CCCCC2)c(=O)[nH]c1=O	-11.8%[38.3 µM]	0.3%	5.7%	14.1µM*	u
C=CCn1c(O)c(C(C)=Nc2ccc(C(=O)OCC)cc2)c(=O)[nH]c1=O	30.7%[38.3 µM]	-28.4%	3.9%	31.6µM*	11.9%
O=C(CNC(=O)c1cccs1)OCC(=O)c1ccc([N+](=O)[O-])cc1	-0.4%	x	-2.9%	0.316µM*	x
O=C1C(Cl)=C(Cl)C(=O)C(Cl)=C1Cl	111.7%	0.891µM*	-13.0%	0.398µM*	x
CC(C)[N+](=O)[O-]	6.5%	-24.8%	x	-0.4%	x
C[C@@]12CC[C@H]3[C@H](CCC4=CC(=O)CC[C@H]43)[C@H]1CC[C@H]2OC1(O)C(=O)c2ccccc2C1=O	16.8%	-0.8%	-0.6%[7.66 µM]	0.316µM*	x
CN1C2CCC1CC(NC(=O)c1nn(C)c3ccccc13)C2 (stereo unspecified)	7.4%	-14.6%	-2.3%	-12.8%	-20.4%
CCCCC(=O)N/N=C/c1c(O)n(Cc2ccco2)c(=O)[nH]c1=O	1.8%	-29.9%	-3.8%	1.2%	-10.4%
O=P1(NCc2ccco2)COc2ccccc2OC1	-10.8%[38.3 µM]	1µM*	-7.0%	0.3%	0.5%	HPGD inh cf=1µM*
Cc1[nH]nc2c1C1(CCC3(CC1)OCCO3)C(C#N)=C(N)O2	27.8%[38.3 µM]	-6.9%	1.4%	u	7.9%
C=CCN1C(=O)NC(=O)C(Cc2ccc(OC)c(OC)c2)C1=O (stereo unspecified)	6.0%	-6.1%	-4.5%	25.1µM*	-11.3%
C[C@@H](Cc1ccc(Cl)cc1Cl)NO	-6.9%	-3.4%	-6.2%[7.66 µM]	11.4%[13.5 µM]	x
SMILES	IMPase Li cell	HPGD inh	Luc counter	ALDH1A1 inh-1	Lamin A splicing	others
Cc1nnc2n1-c1ccc(Cl)cc1C(c1ccccc1)=NC2	4.8%	15.8µM*	3.2%[39.9 µM]	6.9%	u
O=c1[nH]c(=O)n(Cc2ccccc2)c(O)c1/C=C1\C=Nc2ccccc21	11.0%	x	-1.1%	u	x
COC(=O)C(O)C(O)(CCC(C)C)C(=O)OC1C(OC)=CC23CCCN2CCc2cc4c(cc2C13)OCO4 (stereo unspecified)	-0.8%	0.2%	-0.4%[39.9 µM]	8.4%	x
COC1C(O)C(C)O[C@H](OC2CC[C@@]3(C=O)C4CC[C@]5(C)C(C6=CC(=O)OC6)CC[C@@]5(O)C4CC[C@@H]3C2)C1O (stereo partly specified)	21.1%	-6.7%	-5.2%	-4.2%	x
CCC(=Nc1ccc(OC)cc1OC)c1c(O)[nH]c(=O)[nH]c1=O	1.8%[38.3 µM]	25.1µM*	13.0%	-4.2%	-1.9%
CCCCN1C(=O)/C(=C/c2ccc(N(C)C)cc2)C(=O)N(Cc2ccco2)C1=O	-13.9%[38.3 µM]	25.1µM*	-4.5%	0.708µM*	5.5%
CN1C(=O)NC(=O)/C(=C\c2ccc([N+](=O)[O-])o2)C1=O	19.4%	x	-15.3%	u	-5.3%[46 µM]
O=P1(NC2CCCC2)COc2ccccc2OC1	u	0.0708µM*	10.6%	-9.3%	-6.9%	HPGD inh cf=0.159µM*
CC(=O)Nc1ccc(N=Cc2c(O)n(Cc3ccco3)c(=O)[nH]c2=O)cc1	x	x	x	9.46µM*	u
OC[C@H]1O[C@@H](n2cnc3cc(Cl)c(Cl)cc32)[C@H](O)[C@H]1O	-21.1%	x	x	u	x
O=c1[nH]c(=O)n(Cc2ccccc2)c(O)c1C=NCCN1CCNCC1	23.1%[38.3 µM]	22.4µM*	-0.2%	15.8µM*	4.9%
O=C(O)/C=C\c1ccc[c]([Sb])c1	-7.5%	-3.9%	-5.1%[7.66 µM]	8.2%[13.5 µM]	x
CCN(CC)C(=O)N[C@H]1C=C2c3cccc4[nH]cc(c34)C[C@@H]2N(C)C1	0.9%	u	-4.2%[17.1 µM]	u	u

High-throughput results: PubChem BioAssay, National Center for Advancing Translational Sciences (NCATS)
